# Values joined by “and” are separate entries in the source; they are usually repeats but may differ in a detail not shown here. Identical values can stand only once. About 83,000 compounds went through this panel and 20% of them were active in at least one assay; those are over-represented in the sample as a whole.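 Single-dose data. Exposure time 48 hours. Values below 10 considered active.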 Unmarked numbers belong to inactive results. Active and inactive are the calls of the source.
# Test system: NCI-H322M lung
# Experiment: NCI-60 one-dose screen, 48 h (100 = growth as untreated, 0 = no growth, -100 = all killed)
# Conditions: 10 µM
# Description: Growth inhibition of the NCI-H322M human Non-Small Cell Lung tumor cell line is measured as a screen for anti-cancer activity. Cells are grown in 96 well plates and exposed to the test compound for 48 hours. Compounds are tested at a single concentration, which is 10^-5 M for most compounds. The reported endpoint is percent growth (GI% or GIPRCNT), where numbers from 0 - 100% represent growth inhibition, and numbers from -100% - 0 represent cell death. For example, a value of 40 represents 60% growth inhibition. A value of 0 means no net growth occurred over the course of the experiment. A value of -40 indicates 40% of cells at the beginning of the experiment died by the end of the experiment. A value of -100 means all cells are dead at the end of the experiment.
# NCI-60 Human Tumor Cell Lines Screen was performed using the standard one-dose NCI protocol, which is described in more detail at https://dtp.cancer.gov/discovery_development/nci-60/default.htm.
# Compounds with GIPRCNT values below 10 were considered active. Activity score was based on GIPRCNT using the following formula: […]
# Score is 0 for GIPRCNT values of 100 or above, 50 for GIPRCNT values of 0, and 100 for GIPRCNT values of -100.
row,SMILES,growth
1,[O-][n+]1ccccc1S,64.1%
2,COC12C(COC(N)=O)C3=C(C(=O)C(C)=C(N)C3=O)N1CC1C2N1C (stereo not given),30%
3,[Cl][Sn]([c]1ccccc1)([c]1ccccc1)[c]1ccccc1,-89.5% (active)
4,COc1cc2c(c(OC)c1OC)-c1ccc(O)c(=O)cc1[C@@H](NC(C)=O)CC2,57.5%
5,NNc1ccccc1,114%
6,Cc1cc(C)c(C[N+](C)(C)C)c(C)c1C,1.22% (active)
7,COc1ccccc1[As]=[As]c1ccccc1OC (stereo not given),-80.8% (active)
8,N#CCc1ccccc1,105%
9,S=C=NCCc1ccccc1,110%
10,COc1cc(/C=C/[N+](=O)[O-])cc(OC)c1OC,36.1%
11,CCOP(=O)(OCC)/C(C#N)=C/c1ccc(Br)cc1,105%
12,Cc1ccc(NC(=O)CBr)cc1,99.4%
13,COc1cc(/C=C/[N+](=O)[O-])cc(Br)c1OC,99.5%
14,O=[N+]([O-])c1ccc(N2CCOCC2)c2c1no[n+]2[O-],28.1%
15,CC1CCC2(OC1)OC1C(O)C3C4CCC5CC(OC6OC(CO)C(OC7OC(CO)C(O)C(OC8OCC(O)C(O)C8O)C7OC7OC(CO)C(O)C(OC8OC(CO)C(O)C(O)C8O)C7O)C(O)C6O)C(O)CC5(C)C4CCC3(C)C1C2C (stereo not given),13.2%
16,[Cl][Hg][c]1ccc(Cl)s1,91.3%
17,Oc1ccccc1-c1ccccc1,91.5% and 109%
18,Cn1c(O)c(N=O)c(=O)n(C)c1=O,97.1% and 101%
19,O=[N+]([O-])/C=C/c1ccc([N+](=O)[O-])cc1,90.4% and 92.5%
20,NC(=O)c1cc([N+](=O)[O-])c(Cl)c([N+](=O)[O-])c1Cl,98.3%

row,SMILES,growth
1,O=c1[nH]c2ccccc2n1C1CCN(CCCC(c2ccc(F)cc2)c2ccc(F)cc2)CC1,64.2% and 67.5%
2,Cc1cc(C(C)(C)c2ccc(O)c(C)c2)ccc1O,93.4%
3,C=NCC#N,107% and 118%
4,C[C@@H]1C[C@@H]([C@H](O)CC2CC(=O)NC(=O)C2)C(=O)[C@@H](C)C1,2.7% (active)
5,O=[N+]([O-])c1cc[n+]([O-])c2ccccc12,-18.3% (active)
6,CN(C)CC1(N)C(=O)NC(=O)NC1=O,104%
7,COc1cc(/C=C\[N+](=O)[O-])ccc1O,85.7%
8,COc1cc([N+](=O)[O-])c2ncccc2c1[N+](=O)[O-],103%
9,[Cl][Hg][c]1ccc2ccccc2c1,-53.1% (active)
10,COc1ccc(/C=C(\C)[N+](=O)[O-])cc1OC,64.9%
11,O=[N+]([O-])c1ccc(Br)c([N+](=O)[O-])c1,115%
12,C/C(=C\c1ccc(Cl)c(Cl)c1)[N+](=O)[O-],94.6% and 100%
13,CC[C@@]1(O)C[C@H](OC2CC(N(C)C)C(O)C(C)O2)c2c(cc3c(c2O)C(=O)c2c(O)ccc(O)c2C3=O)[C@H]1C(=O)OC (stereo not given in full),-78.6% (active)
14,CC/C(=C/c1ccc(OC)cc1)[N+](=O)[O-],86%
15,COc1cc(/C=C(/C)[N+](=O)[O-])ccc1O,66.7% and 91.5%
16,COc1cc2c(cc1OC)C13CCN4CC5=CCOC6CC(=O)N2C1C6C5CC43 (stereo not given),118% and 144%
17,CC/C(=C/c1ccc(OC)cc1OC)[N+](=O)[O-],90.3%
18,O=S(=O)(F)c1ccc(Cl)cc1,123%
19,O=C(O)c1cc(Cc2ccc(O)c(C(=O)O)c2)ccc1O (tested in a mixture with another compound),87%
20,CCCCCCCC[N+]12CN3CN(CN(C3)C1)C2,84.8%
